Laboratory results from PubChem BioAssay (EPA / NIEHS).
Several values for one entry are separate records, joined by “and”; a condition that tells them apart may be missing. Equal entries are not always repeated. A structure can be active in one record and inactive in another. Activity calls are given as the source filed them. Rule for the calls: active = hit-call score of the fitted dose curve at least 0.9, where 1 is the maximum; inactive = score below 0.9.

How the values were obtained:
[1] = biological target: CCAAT/enhancer-binding protein beta (Homo sapiens) (UniProt P17676); experiment: ATG_C_EBP_CIS: Attagene CIS-FACTORIAL HepG2 Assay for human CCAAT/Enhancer Binding Protein (C/EBP) beta (AID 2282927); conditions: HepG2 Attagene cis-factorial transcription factor reporter; actives raise or lower the signal
Outline: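 Following a 24 h incubation with test chemical, transfected HepG2 cells yielded RNA whose reporter transcripts were quantified by RT-PCR and fluorescent capillary electrophoresis, with DMSO serving as baseline for bidirectional fitting.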

[2] = ATG_CMV_CIS: Attagene CIS-FACTORIAL HepG2 Assay for human CMV (Internal Marker) (AID 2282928); conditions: HepG2 CMV promoter reporter, transcription factor profiling; actives raise or lower the signal;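 note: endpoint acts as a background internal control marker rather than a target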
Outline: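 24 h chemical treatment, HepG2 with transient multi-reporter transfection; RNA → oligo(dT) RT → PCR → 6-FAM extension → HpaI digest → CE fluorescence. Bidirectional fit, DMSO negative control.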

[3] = ATG_DR4_LXR_CIS: Attagene CIS-FACTORIAL HepG2 Assay for human Liver X Receptor (LXR), DR4 submotif (AID 2282929); conditions: HepG2 Attagene DR4 cis-reporter, mRNA transcription; actives raise or lower the signal
Outline: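 Cells were transfected with multiple reporter transcription units, exposed to chemicals for 24 hours, then lysed for RNA. Reporter mRNA induction was measured by RT-PCR with capillary electrophoresis detection and fitted in both directions relative to DMSO.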

[4] = biological target: Aryl hydrocarbon receptor (Homo sapiens) (UniProt P35869); experiment: ATG_Ahr_CIS: Attagene CIS-FACTORIAL HepG2 Assay for human Aryl Hydrocarbon Receptor (Ahr) (AID 2282930); conditions: HepG2 AhR cis-factorial reporter transcription; actives raise or lower the signal
Outline: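 Values derive from bidirectional fitting against DMSO negative control. Underlying signal: cis-element reporter mRNA in transiently transfected HepG2, harvested 24 h post-dose and measured by RT-PCR plus capillary electrophoresis.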

[5] = ATG_AP_1_CIS: Attagene CIS-FACTORIAL HepG2 Assay for human Activator Protein 1 (AP-1) (AID 2282931); conditions: HepG2 Attagene cis-factorial AP-1 reporter mRNA; actives raise or lower the signal
Outline: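 Endogenous transcription-factor activity in human HepG2 liver cells is read through a cis-promoter reporter transcript, sampled 24 h after dosing. Detection uses RT-PCR with capillary electrophoresis; values come from bidirectional fitting relative to DMSO.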

[6] = ATG_AP_2_CIS: Attagene CIS-FACTORIAL HepG2 Assay for human Activator Protein 2 (AP-2) (AID 2282932); conditions: HepG2 AP-2 cis-reporter, Attagene transcription factor profiling; actives raise or lower the signal
Outline: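 Assay in transfected HepG2 with promoter-regulated reporters, 24 h incubation after dosing. Signal is reporter mRNA fluorescence (RT-PCR, capillary electrophoresis), analysed for both increases and decreases relative to DMSO controls.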

[7] = ATG_BRE_CIS: Attagene CIS-FACTORIAL HepG2 Assay for human Bone Morphogenetic Protein (BMP) Response Element (BRE) (AID 2282933); conditions: HepG2 BMP response element reporter, Attagene transcription factor profiling; actives raise or lower the signal
Outline: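 Read-out: reporter mRNA induction quantified by RT-PCR and capillary electrophoresis after 24 h chemical exposure of transfected HepG2 cells. Endogenous factor activity on the BMP response element; gain or loss fitted against DMSO baseline.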

[8] = biological target: Transcription factor E2F1 (Homo sapiens) (UniProt Q01094); experiment: ATG_E2F_CIS: Attagene CIS-FACTORIAL HepG2 Assay for human E2F Transcription Factor 1 (AID 2282935); conditions: HepG2 Attagene cis-reporter, E2F reporter RNA transcripts; actives raise or lower the signal
Outline: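 In this cis-factorial format, endogenous factor activity drives transfected reporters in HepG2; transcripts collected at 24 h are quantified by fluorescence after RT-PCR and capillary separation.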

[9] = ATG_CRE_CIS: Attagene CIS-FACTORIAL HepG2 Assay for human cAMP Responsive Element (CRE) binding protein 3 (AID 2282926); conditions: HepG2 CRE cis-reporter, Attagene multiplexed mRNA; actives raise or lower the signal
Outline: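 Endogenous transcription factor activity read via CRE-regulated reporter transcripts in transfected HepG2 cells. After 24 h exposure, RNA was reverse-transcribed, amplified, fluorescently labelled and sized by capillary electrophoresis; gain or loss fitted against DMSO.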

[10] = biological target: Retinoic acid receptor alpha (Homo sapiens) (UniProt P10276); experiment: ATG_DR5_RAR_CIS: Attagene CIS-FACTORIAL HepG2 Assay for human Retinoic Acid Receptor Alpha (RARE), DR5 submotif (AID 2282934); conditions: HepG2 Attagene cis-factorial RARE DR5 reporter, mRNA; actives raise or lower the signal;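 for AC50: reporter responds to endogenous RAR alpha beta and gamma in HepG2 not RARA alone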
Outline: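 Endpoint fitted in both directions relative to DMSO as negative control. It reflects DR5 cis-element reporter mRNA induction in transiently transfected HepG2 cells, measured 24 h after dosing through RT-PCR and fluorescent capillary electrophoresis.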

Measured: AC50

Chain of Retinoic acid receptor alpha (Homo sapiens) (P10276 whole entry, looked up): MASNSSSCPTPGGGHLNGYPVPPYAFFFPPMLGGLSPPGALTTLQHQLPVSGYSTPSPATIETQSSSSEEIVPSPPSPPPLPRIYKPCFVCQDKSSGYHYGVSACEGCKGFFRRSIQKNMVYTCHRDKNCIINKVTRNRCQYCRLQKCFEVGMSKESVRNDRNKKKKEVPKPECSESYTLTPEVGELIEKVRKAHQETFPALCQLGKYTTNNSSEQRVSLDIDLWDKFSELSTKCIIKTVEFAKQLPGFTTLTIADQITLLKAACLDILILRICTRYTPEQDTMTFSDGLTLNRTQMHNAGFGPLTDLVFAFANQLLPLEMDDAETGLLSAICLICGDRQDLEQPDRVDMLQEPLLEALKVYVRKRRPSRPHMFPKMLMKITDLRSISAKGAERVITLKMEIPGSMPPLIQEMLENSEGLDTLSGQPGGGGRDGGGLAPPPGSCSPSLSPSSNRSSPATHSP
Chain of Transcription factor E2F1 (Homo sapiens) (Q01094 whole entry, looked up): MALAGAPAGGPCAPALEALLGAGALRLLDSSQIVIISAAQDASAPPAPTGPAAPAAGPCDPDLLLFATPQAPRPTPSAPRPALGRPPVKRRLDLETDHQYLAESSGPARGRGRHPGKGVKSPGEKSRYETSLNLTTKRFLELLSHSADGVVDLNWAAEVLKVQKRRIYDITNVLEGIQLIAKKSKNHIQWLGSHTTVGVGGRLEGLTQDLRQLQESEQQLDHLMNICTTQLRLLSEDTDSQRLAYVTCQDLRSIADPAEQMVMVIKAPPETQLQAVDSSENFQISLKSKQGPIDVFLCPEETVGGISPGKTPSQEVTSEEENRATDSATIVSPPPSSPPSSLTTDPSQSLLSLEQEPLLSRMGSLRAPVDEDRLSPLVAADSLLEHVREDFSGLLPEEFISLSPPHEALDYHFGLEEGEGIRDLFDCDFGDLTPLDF
Chain of CCAAT/enhancer-binding protein beta (Homo sapiens) (P17676 whole entry, looked up): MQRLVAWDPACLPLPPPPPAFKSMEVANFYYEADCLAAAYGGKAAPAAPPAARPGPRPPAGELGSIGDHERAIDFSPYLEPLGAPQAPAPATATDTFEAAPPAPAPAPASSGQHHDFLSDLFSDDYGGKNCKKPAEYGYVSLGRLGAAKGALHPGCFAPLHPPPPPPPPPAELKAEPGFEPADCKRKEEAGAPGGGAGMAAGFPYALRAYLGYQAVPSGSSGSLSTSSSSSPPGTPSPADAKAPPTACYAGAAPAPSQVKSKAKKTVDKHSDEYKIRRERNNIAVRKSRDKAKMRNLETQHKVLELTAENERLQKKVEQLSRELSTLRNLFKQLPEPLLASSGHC
Chain of Aryl hydrocarbon receptor (Homo sapiens) (P35869 whole entry, looked up): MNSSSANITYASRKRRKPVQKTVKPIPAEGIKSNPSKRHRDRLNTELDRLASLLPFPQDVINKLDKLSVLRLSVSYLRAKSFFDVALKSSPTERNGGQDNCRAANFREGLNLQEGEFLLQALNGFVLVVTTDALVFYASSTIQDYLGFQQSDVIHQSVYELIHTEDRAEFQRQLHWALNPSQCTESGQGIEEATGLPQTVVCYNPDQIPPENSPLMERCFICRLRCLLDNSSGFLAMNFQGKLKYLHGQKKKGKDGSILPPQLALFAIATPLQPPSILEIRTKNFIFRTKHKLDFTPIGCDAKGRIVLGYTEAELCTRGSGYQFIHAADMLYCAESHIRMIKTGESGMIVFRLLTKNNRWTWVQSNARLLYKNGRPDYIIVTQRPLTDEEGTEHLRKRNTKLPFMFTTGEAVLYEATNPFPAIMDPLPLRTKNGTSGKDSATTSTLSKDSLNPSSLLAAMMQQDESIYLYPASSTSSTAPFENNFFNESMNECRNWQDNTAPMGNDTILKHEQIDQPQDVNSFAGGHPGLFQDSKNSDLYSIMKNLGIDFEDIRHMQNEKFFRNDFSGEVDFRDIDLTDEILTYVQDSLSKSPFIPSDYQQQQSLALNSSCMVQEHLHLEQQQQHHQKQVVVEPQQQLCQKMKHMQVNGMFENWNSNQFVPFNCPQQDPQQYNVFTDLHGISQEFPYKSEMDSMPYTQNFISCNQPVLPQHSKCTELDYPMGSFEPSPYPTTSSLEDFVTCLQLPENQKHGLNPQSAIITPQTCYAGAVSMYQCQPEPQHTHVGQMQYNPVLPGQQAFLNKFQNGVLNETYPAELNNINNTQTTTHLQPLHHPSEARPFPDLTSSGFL

OCC(CO)n1cnc(-c2ccc(F)cc2)c1-c1ccnc(Oc2ccccc2)n1
not listed: [9] | [10]
inactive: all other assays above

S=c1[nH]c2ccccc2s1
active: [2] 100 µM | [5] 19.8 µM | [7] 7.98 µM
not listed: [4]
inactive: all other assays above

COC(=O)CCC(=O)OC
not listed: [4] | [10]
inactive: all other assays above

C#CC(O)C(CC)CCCC (configuration not stated)
active: [1] 128 µM | [3] 161 µM | [5] 100 µM
not listed: [6] | [10]
inactive: all other assays above

CCC(C)N(C)C(=O)c1cc2ccccc2c(-c2ccccc2Cl)n1 (configuration not stated)
active: [2] 46 µM | [3] 31.8 µM | [5] 84.8 µM | [7] 97.4 µM
inactive: [9] | [1] | [4] | [8]

CCCCOC(=O)CCCCC(=O)OCCCC
active: [2] 154 µM
not listed: [9]
inactive: all other assays above

CC(=O)OC1CC(C)OC(C)O1 (configuration not stated)
not listed: [9]
inactive: all other assays above

C=CCc1ccc(OC)c(OC)c1
not listed: [6] | [10]
inactive: all other assays above

CC(=O)O[C@]1(C(C)=O)CC[C@H]2[C@@H]3C=C(Cl)C4=CC(=O)[C@@H]5C[C@@H]5[C@]4(C)[C@H]3CC[C@@]21C
inactive: [1] | [2] | [3] | [4] | [5] | [6] | [7] | [8]
active: [2] 100 µM and 73.3 µM and 33.4 µM | [3] 51.7 µM [middle of 4 runs] | [4] 150 µM and 158 µM | [5] 71.5 µM [middle of 4 runs] | [6] 173 µM and 60.4 µM | [7] 30.1 µM and 43.7 µM and 33.4 µM | [8] 145 µM

Oc1ccc(O)cc1
active: [5] 48.3 µM | [7] 200 µM
not listed: [4] | [6]
inactive: all other assays above

Cc1cc(Cc2ccc(N)c(C)c2)ccc1N
not listed: [4] | [6]
inactive: all other assays above

CN(C)C(=O)NC1(c2ccccc2)CCN(CCC[C@]2(c3ccc(Cl)c(Cl)c3)CCCN(C(=O)c3ccccc3)C2)CC1
active: [1] 5.22 µM | [3] 4.53 µM | [5] 2.75 µM
not listed: [9] | [10]
inactive: all other assays above

Cc1cc(SC2=C(O)C[C@@](CCc3ccc(N)cc3)(C(C)C)OC2=O)c(C(C)(C)C)cc1CO
not listed: [6] | [10]
inactive: all other assays above

COc1ccc(C(=O)Nc2nc3ccccc3c(NCc3ccccc3)c2C#N)cc1
active: [2] 3.82 µM | [4] 0.421 µM
not listed: [6] | [10]
inactive: all other assays above

CC(C)(O)c1ccc(CNC(=O)c2cccnc2Oc2ccc(F)cc2)cc1
active: [3] 0.184 µM
not listed: [4] | [6]
inactive: all other assays above

CC(=O)CC(c1ccccc1)c1c(O)c2ccccc2oc1=O (configuration not stated)
not listed: [4] | [6] | [10]
inactive: all other assays above

CCc1cc(C2=C(C(=O)O)N(c3ccccc3C(F)(F)F)S(=O)(=O)c3ccccc32)cc2c1OCO2
active: [5] 38.6 µM
not listed: [4] | [10]
inactive: all other assays above

N[C@@H](Cc1c[nH]c2ccccc12)C(=O)O
active: [4] 24 µM
not listed: [9]
inactive: all other assays above

CCCC[C@H]1CN(CC2CCOCC2)C(=O)OC12CCN(C1(C)CCN(C(=O)c3c(C)ncnc3C)CC1)CC2
not listed: [9] | [10]
inactive: all other assays above

Oc1ccccc1O
active: [2] 25 µM | [5] 13.3 µM
inactive: [1] | [3] | [7] | [10] | [8]

CCc1nc(N)nc(N)c1-c1ccc(Cl)cc1
inactive: [3] | [4] | [7] | [8]
active: [1] 15 µM | [2] 2.18 µM | [5] 2.53 µM

CS(=O)(=O)c1ccc([C@@H](C[C@H]2CCC(=O)C2)C(=O)Nc2cnccn2)cc1Cl
not listed: [9] | [10]
inactive: all other assays above

CC(=O)S[C@H](C(=O)N[C@H]1Cc2ccccc2[C@H]2CCC[C@@H](C(=O)O)N2C1=O)C(C)C
not listed: [6] | [9] | [10]
inactive: all other assays above

CCCCCCCC(=O)OC
not listed: [9] | [10]
inactive: all other assays above

CCCCC(CC)COC(=O)CCCCCCCC(=O)OCC(CC)CCCC (configuration not stated)
inactive: [1] | [2] | [3] | [5] | [7] | [8]

O=C(O)c1cccnc1
not listed: [3] | [9] | [10]
inactive: all other assays above

c1ccc2occc2c1
active: [4] 21.7 µM
not listed: [9] | [10]
inactive: all other assays above

Cc1cn([C@H]2C=C[C@@H](CO)O2)c(=O)[nH]c1=O
not listed: [9] | [10]
inactive: all other assays above

CCOCCOCCO
not listed: [9] | [10]
inactive: all other assays above

O=C(Oc1ccccc1)c1cccc(C(=O)Oc2ccccc2)c1
not listed: [6] | [9]
inactive: all other assays above

NC=O
not listed: [6] | [9]
inactive: all other assays above

NCCOCCOCCN
not listed: [9] | [10]
inactive: all other assays above

O=C1CCCCC1
not listed: [9] | [10]
inactive: all other assays above

CCCCC(CC)CO (configuration not stated)
not listed: [6] | [9] | [10]
inactive: all other assays above

CC(=O)O
not listed: [9] | [10]
inactive: all other assays above

CC(=O)[C@@]1(O)CC[C@H]2[C@@H]3CCC4=CC(=O)CC[C@]4(C)[C@H]3CC[C@@]21C
not listed: [4] | [9]
inactive: all other assays above

Cc1occc(=O)c1O
not listed: [9] | [10]
inactive: all other assays above

CC1(C)C(=O)NC(=O)N1CO
not listed: [6] | [9] | [10]
inactive: all other assays above

COC(=O)[C@H]1[C@H]2C[C@@H]3c4[nH]c5cc(OC)ccc5c4CCN3C[C@H]2C[C@@H](OC(=O)c2cc(OC)c(OC)c(OC)c2)[C@@H]1OC
active: [3] 22.8 µM | [4] 12.5 µM | [5] 25.5 µM
not listed: [9] | [10]
inactive: all other assays above

CCCCCCCCCC[N+](C)(C)[O-]
not listed: [6] | [9] | [10]
inactive: all other assays above

O=C1OC(c2ccc(O)cc2)(c2ccc(O)cc2)c2ccccc21
active: [1] 184 µM | [2] 177 µM | [3] 54.9 µM | [5] 169 µM | [10] 4.2 µM
inactive: [7] | [8]

O=C1NC(=O)C(c2ccccc2)(c2ccccc2)N1
active: [4] 59.3 µM
not listed: [6] | [9] | [10]
inactive: all other assays above

O=C(O)CN(CC(=O)O)CC(=O)O
not listed: [4] | [6] | [9]
inactive: all other assays above

C=CCCCCCCCCCCCC
active: [2] 100 µM | [3] 177 µM
inactive: [1] | [4] | [5] | [7] | [8]

O=C(N[C@@H](c1ccccc1)[C@@H]1CCCCN1)c1cccc(C(F)(F)F)c1Cl
active: [2] 12.1 µM | [5] 9.01 µM | [10] 20.9 µM
not listed: [6] | [9]
inactive: all other assays above

COC(=O)CCCC(=O)OC
not listed: [4] | [6] | [9]
inactive: all other assays above

CC(C)(C)c1ccccc1
not listed: [4] | [9]
inactive: all other assays above
